# Compound activity from PubChem BioAssay.
# In the library only some 0.5% were active in any assay of this set; here they are far more common.
# phage Ecoli inh = E. coli growth loss with phage present | growth absorbance | inhibition, % at 11.9 µM | 0.26% of 360,000 active | AID 651602; in the data active = inhibition above about 11%
# AddAB inh = less growth of phage-infected E. coli with AddAB; AID 435030; 0.29% of 330,000 active; inhibition, % at 11.9 µM; E. coli expressing H. pylori AddAB, absorbance growth; in the data active = inhibition above about 12%;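 note: 0% = vehicle wells of infected cells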
# Tat transport = E. coli Tat transport inhibition | E. coli MC4100 TorA-mCherry Tat export, fluorescence | inhibition, % at 10 µM | 0.036% of 340,000 active | AID 488895;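 active = mean replicate inhibition at least 50% and at least half of replicates individually reaching 50%; inconclusive = only one of the two criteria met; inactive = neither criterion met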;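 note: exported cargo escapes ClpAP degradation while cytoplasmic cargo is degraded and loses fluorescence; 0% = median of neutral control wells and 100% = median of NaSCN control wells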
# E coli growth-1 = blocks Escherichia coli growth; OD600, 23 h; hits give low values; OD600 absorbance (concentration not given with the values); 0.21% of 330,000 active;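 active = OD600 absorbance below the run mean of sample wells minus 3.6 SD, in any replicate, cut at about 0.56 in these data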
# E coli growth-2 = counter-screen for AddAB inhibitors: E. coli growth inhibition; AID 449728; inhibition, % at 11.9 µM; 0.27% of 330,000 active; E. coli V3065 growth, OD600 absorbance, 18 h;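 active = inhibition above the campaign's mean inhibition across all tested compounds plus 3 SD, cut at about 9.9% in these data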;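 note: uninfected addAB+ strain grown without phage in ampicillin broth; 0% = DMSO wells and 100% = ciprofloxacin 0.95 µg/ml wells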
# AddAB conf = confirmation screen: growth loss of phage-infected E. coli expressing H. pylori AddAB. shares compounds with AddAB inh. E. coli V3065 expressing H. pylori AddAB, T4 phage, OD; T4 phage with gene 2 nonsense mutations. inhibition, % at 11.9 µM. 64% of 880 active. AID 488942;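 active = mean inhibition above a set limit taken from the earlier primary screen, cut at about 13% in these data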;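 note: higher means less bacterial growth since AddAB block lets phage replicate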
# RecBCD counter = AddAB counter-screen: growth loss of RecBCD+ E. coli infected with mutant T4 phage; shares compounds with AddAB inh; E. coli V66 + mutant T4 phage, OD growth; inhibition, % at 11.9 µM; 73% of 880 active; AID 488955;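 active = mean inhibition above the mean of solvent-only control wells plus 3 SD, cut at about 4% in these data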;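 note: optical density read after an 18 h incubation at 37 °C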
# Bact viability = counter-screen for AddAB inhibitors: inhibitors of bacterial viability; absorbance (AddAB counterscreen); inhibition, % at 11.9 µM; shares compounds with AddAB inh; 35% of 880 active; AID 488956; in the data active = inhibition above about 25%
# * hit, by the source's call; u = inconclusive; x = no result given.
SMILES,phage Ecoli inh,AddAB inh,Tat transport,E coli growth-1,E coli growth-2,AddAB conf,RecBCD counter,Bact viability
CCC(Sc1nc2c(cnn2-c2ccc(Cl)cc2)c(=O)[nH]1)C(=O)OC (centres undefined),2,97*,-12,0.84,43*,0,1,0
Cc1nnsc1C(=O)NNc1ccc(Cl)cc1,0,0,3,0.67,0,x,x,x
O=C(NNC(=O)C1CCN(S(=O)(=O)c2c(Cl)cccc2Cl)CC1)c1ccccc1O,10,13*,2,0.69,10,9,6.2*,6
CCOC1OC(C(=O)N2CCOCC2)=CC(c2ccc(Br)cc2)C1CCCO (centres undefined),x,x,x,0.68,x,x,x,x
CCc1nnc(NS(=O)(=O)c2ccc(N/C=C\C(=O)c3ccc(C)cc3)cc2)s1,10,20*,0,0.77,13*,0,2,1
O=C(NCCC1=CCCCC1)C1CCN(C(=O)Cc2ccccc2)CC1,0,98*,-11,0.72,98*,-1,1,0
O=C(NCC1CC1(Cl)Cl)Nc1ccc(Cl)c(Cl)c1 (centres undefined),9,13*,-5,0.43*,6,12,13*,2
NC(=O)NOCc1ccccc1,4,98*,10,0.7,5,-2,1,-4
CC[C@@]12C(=O)N(c3ccc(C)cc3)C(=O)N1C(c1ccc(OC)cc1)C1C(=O)N(C(C)(C)C)C(=O)C12 (some centres undefined),x,x,x,0.66,x,x,x,x
O=C(NCc1cccnc1)Nc1ccc2c(c1)OCO2,3,14*,0,0.68,0,-2,1,-1
COc1ccc(NC(=O)Nc2ccc(F)cc2F)c(C)c1,2,1,-6,0.7,0,x,x,x
CCN1CCN(C(=O)C2CCN(c3nnc(-n4c(C)ccc4C)s3)CC2)CC1,1,131*,8,0.73,2,5,1,-1
O=C(NC(Cc1ccccc1)C(=O)CCl)OCc1ccccc1 (centres undefined),x,x,x,0.68,x,x,x,x
CCOCCn1c(CN(C)Cc2ccccc2)nc2c1c(=O)n(C)c(=O)n2C,4,100*,-14,0.74,100*,-5,-1,-4
COC(=O)C1CC2CCC(O)CC2N1Cc1ccc(C)s1 (centres undefined),x,x,x,0.68,x,x,x,x
CC1C(C#N)=C(N)OC2=C1C(=O)CC(c1ccccc1)C2 (centres undefined),1,97*,4,0.69,73*,0,1,-1
S=C(NCCCc1ccccc1)Nc1ccc(Cl)cc1,9,12*,-1,0.58,8,11,12*,6
CCOC1OC(C(=O)NC2CC2)=CC(c2ccc3c(c2)OCO3)C1CCCO (centres undefined),x,x,x,0.69,x,x,x,x
Cn1c([N+](=O)[O-])cnc1COC(N)=O,11,26*,11,0.67,17*,79*,5.2*,57*
O=C(NCCc1ccc(F)cc1)Nc1ccc([N+](=O)[O-])cc1,7,x,0,0.55,x,x,x,x
CCCNC(=O)OCC1OC(CCON=CCC2C=CC(OC(C)=O)C(COC(C)=O)O2)C=CC1Oc1ccc(OC)cc1 (centres undefined),x,x,x,0.68,x,x,x,x
Nc1ccccc1SCc1cn2ccccc2n1,5,5,75*,0.62,4,x,x,x
CN1CCN(C(c2ccccn2)c2cc(Cl)c3cccnc3c2O)CC1 (centres undefined),8,5,-7,0.62,-1,x,x,x
COc1ccc(CNc2ncnc3c2[nH]c2ccccc23)cc1,8,8,x,x,8,x,x,x
O=C(N/N=C\c1cccc(Cl)c1)c1ccc(Cn2cc(Br)c([N+](=O)[O-])n2)o1,8,29*,2,x,26*,29*,4.2*,22
SMILES,phage Ecoli inh,AddAB inh,Tat transport,E coli growth-1,E coli growth-2,AddAB conf,RecBCD counter,Bact viability
NC(=NOC(=O)c1ccccc1Cl)c1ncc([N+](=O)[O-])s1,x,x,x,0.6,x,x,x,x
COc1ccc(-c2oc3cc(OC(C)=O)cc(OC(C)=O)c3c(=O)c2OC)cc1,2,x,-3,0.64,x,x,x,x
CN(C)C(=O)C1CC1C(NC(=O)OCc1ccccc1)c1ccccc1 (centres undefined),x,x,x,0.71,x,x,x,x
CCc1ccc(NC(=S)NCc2cccnc2)cc1,7,14*,-9,0.61,11*,6,6.7*,4
CCCCOC(=O)C(C)Oc1ccc(=O)n(-c2ccccc2)n1 (centres undefined),2,21*,-3,0.77,5,4,1,-3
NS(=O)(=O)c1ccc(CCNC(=O)CSc2ccsc2[N+](=O)[O-])cc1,7,16*,-1,0.64,15*,40*,5.4*,32*
Cc1cc2oc(=O)cc(CN(C)Cc3cccc(F)c3)c2cc1Cl,0,-1,15,0.67,2,x,x,x
CCOC1OC(C(=O)NCc2ccccc2)=CC(C2CCCCC2)C1CCCO (centres undefined),x,x,x,0.7,x,x,x,x
O=C(CN1C(=O)S/C(=C\c2ccc(Cl)cc2)C1=O)NNC(=O)c1ccccc1O,9,16*,-3,0.68,6,9,5.5*,9
CCn1cc(C(=O)NC(C)C)c(=O)c2cc(F)c(N3CCN(C(=O)c4ccco4)CC3)cc21,5,89*,9,0.087*,82*,99*,1,35*
O=C(Nc1ccccc1)Nc1cc(Cl)cc(Cl)c1,11,7,-14,x,9,x,x,x
CCN1CC2C3C(=O)N(Cc4ccccc4)C(=O)C3[C@](Cc3ccccc3)(C1=O)N2C(=O)c1ccc(Cl)c(Cl)c1 (some centres undefined),x,x,x,0.67,x,x,x,x
CCc1ccc(NC(=O)CSc2ccc(-c3ccccn3)nn2)cc1,10,13*,-13,0.64,15*,9,9.3*,8
CCOC(=O)c1ccccc1NC(=O)CSc1ccc(-c2ccccn2)nn1,9,13*,12,0.7,13*,6,7.8*,6
Cc1ccc(S(=O)(=O)Nc2ccc(S(=O)(=O)Nc3nccs3)cc2)c([N+](=O)[O-])c1,10,16*,-4,0.67,9,6,4.1*,8
CC(C)CN1CCC(=O)N(C(CO)Cc2ccccc2)CC1 (centres undefined),x,x,x,0.69,x,x,x,x
C/C(=N\Nc1ccc([N+](=O)[O-])cc1)c1ccc(C#N)cc1,2,3,-1,x,2,x,x,x
